Experimental data: PubChem BioAssay AID1259240 (Keith Lab, Institute of Cancer Science, University of …, 2017)
Unmarked numbers belong to inactive results. Activity calls are given as the source filed them. Rule as the data show it: active = fold change mostly below about -2 (no sharp cut-off); inactive = mostly above about -1.8.

Assay: modulation of TERT promoter-driven luciferase – cell-based, luciferase reporter, human, primary screen (AID 1259240)
Details: A2780 TERT promoter luciferase reporter, 16 h; at 20 µM, fold versus average of vehicle-only wells

## O=C(NCC1(c2ccccc2)CCCC1)c1ccc2c(=O)n3c(nc2c1)CCCCC3
  fold change: -1.33

## C=CCN1C(=O)/C(=c2\sc3nc(-c4ccccc4OC)nn3c2=O)c2cc(Br)ccc21
  fold change: 1.17

## Cc1cc(C)c2c(=O)n(CC(=O)N3CCCC3)sc2n1
  fold change: 1.19

## C=CCNC(=O)CSc1nc(-c2cccs2)cc(C(F)(F)F)n1
  fold change: -1.55

## CCOC(=O)C(Sc1nnc(-c2c[nH]c3ccccc23)n1C)C(=O)OCC
  outcome: inactive

## O=C(Nc1nnc(N2CCCCC2)s1)Nc1ccccc1Cl
  fold change: -2.93 (active)

## CC1CCCCN1c1nnc(NC(=O)Cn2c(=O)oc3ccccc32)s1 (stereo unspecified)
  fold change: 1.11

## Cc1ccc(N2CCN(c3cc(C)nc4ncnn34)CC2)c(C)c1
  fold change: -1.38

## O=C(Nc1cccc(F)c1)C1CCCN(S(=O)(=O)c2cnc[nH]2)C1 (stereo unspecified)
  fold change: 1.26

## O=C(CCSCCc1ccccn1)Nc1nccs1
  fold change: 1.07

## CCN1CCN(CCNc2cc(C)nc3c(-c4ccc(OC)c(OC)c4)c(C)nn23)CC1
  fold change: -1.31

## Cc1ccc(-c2cc(N)n(S(=O)(=O)c3cccc4nsnc34)n2)cc1
  fold change: -1.42

## Cc1ccc(Cn2nc(C)c(NC(=O)c3onc(C)c3Cl)c2C)cc1
  fold change: 1.31

## C=CCN1C(=O)C2(/C(=C(/O)c3ccccc3)C(=O)C(=O)N2CCCN2CCOCC2)c2ccccc21 (stereo unspecified)
  fold change: 1.29

## CCOC(=O)CSc1nnc(-c2c[nH]c3ccccc23)n1CCOC
  outcome: inactive

## Cc1nc2c(-c3ccc(F)cc3)c(C)nn2c(C)c1CCC(=O)NC(C)C
  fold change: -1.28

## COc1ccc(-c2noc(-c3cc(OC)c(OC)cc3OC)n2)cc1
  fold change: 1.46

## Cn1c(=O)oc2cc(S(=O)(=O)N3CCCC(C(=O)NCCN4CCCC4)C3)ccc21 (stereo unspecified)
  fold change: 1.73

## CCOc1cc2c(cc1OCC)C(c1ccc(Br)cc1)CC(=O)N2 (stereo unspecified)
  fold change: 1.18

## CCN(CC)CCNc1nc2c(c(=O)[nH]c(=O)n2C)n1Cc1ccccc1Cl
  fold change: -1.23

## Cn1c(=O)c(=O)n(C)c2cc(S(=O)(=O)N3CCCC3C(=O)Nc3nccs3)ccc21 (stereo unspecified)
  fold change: 1.15

## Cc1ccc(-c2n[nH]c3c2C(c2cccc([N+](=O)[O-])c2)NC3=O)cc1 (stereo unspecified)
  fold change: 1.04

## Cn1cnc2c(sc3nc(N4CCOCC4)c4c(c32)CC(C)(C)OC4)c1=O
  fold change: 1.1

## COc1cccc(C2C(C#N)=C(N)Oc3n[nH]c(-c4ccc(Br)cc4)c32)c1OC (stereo unspecified)
  fold change: -1.08

## CCOC(=O)C1=C(CS(=O)(=O)c2ccc(C)cc2)NC(=O)NC1c1ccccc1 (stereo unspecified)
  fold change: 1.64

## Cc1sc2nc3ccc(N4CCCC4)nn3c(=O)c2c1C
  fold change: -1.02

## CN(Cc1ccccc1)C(=O)C1CCCN(S(=O)(=O)c2ccc3c(c2)oc(=O)n3C)C1 (stereo unspecified)
  fold change: -1.14

## COc1cc2[nH]c(=O)n(CC3CCCO3)c(=O)c2cc1OC (stereo unspecified)
  fold change: 1.01

## COc1cc2c(c(OC)c1)C(c1cccc3ccccc13)CC(=O)N2 (stereo unspecified)
  fold change: -1.05

## O=c1c2ccccc2[nH]c(=S)n1CCCN1CCc2ccccc2C1
  fold change: -2.32 (active)

## COc1ccc(NC(=O)Nc2c(C)n(C)n(-c3ccccc3)c2=O)cc1
  fold change: -1.33

## CC(=O)N1CCC(N(C(=O)Nc2ccc(F)cc2)C2CCCC2)CC1
  fold change: -1.02

## Cc1cc(NC(=O)c2onc(C)c2Cl)n(-c2ccccc2)n1
  fold change: 1.18

## CCS(=O)(=O)Nc1ccc(C2=NN(S(=O)(=O)c3ccc(F)cc3)C(c3cccs3)C2)cc1 (stereo unspecified)
  fold change: 1.07

## Cc1nn(CC(=O)Nc2sc3c(c2C#N)CCCCC3)c(C)c1[N+](=O)[O-]
  fold change: -1.25

## Cc1nnc(NC(=O)Cn2c(=O)sc3ccccc32)s1
  fold change: -1.03

## Cc1ccc(NC(=O)CC2Sc3ccc(C(F)(F)F)cc3NC2=O)cc1C (stereo unspecified)
  fold change: -1.24

## COc1ccc2oc(=O)c(S(=O)(=O)c3ccc(C(C)C)cc3)cc2c1
  fold change: 1.21

## O=C(NC1CCCCC1)C(=O)c1c(-c2ccccc2)cc2ccccn12
  fold change: 1.24

## O=S1(=O)NC(=NC2CCCCCC2)c2ccccc21
  outcome: inactive

## NC(=O)c1ccccc1NC(=O)c1cc(-c2ccc(Br)s2)nc2ccccc12
  fold change: -2.57 (active)

## O=c1/c(=C/c2c(F)cccc2Cl)sc2nc(-c3ccco3)nn12
  fold change: 1.03

## CCOc1ccc(/C=c2\sc3nc(=O)c(Cc4ccc(Cl)cc4)nn3c2=O)cc1OC
  fold change: 1.07

## Cc1cc2c(c(=O)[nH]1)C(=O)O/C2=C\c1cc([N+](=O)[O-])ccc1O
  fold change: -1.57

## COc1ccc2[nH]cc(S(=O)(=O)c3ccc(C)cc3)c(=O)c2c1
  fold change: 1.08

## CCOC(=O)c1nn(-c2ccc(OC)cc2)c(=O)c2c(NC(C)=O)scc12
  fold change: 1.14

## Cc1ccccc1N1CC(O)(c2ccccc2)[N+]2=C1SCCC2 (stereo unspecified)
  fold change: -1.05

## CC(=O)c1cccc(Nc2nc(-c3c(C)nc4cc(C)ccn34)cs2)c1
  fold change: -2.84 (active)

## CC(NC(=O)c1cnn2c(C(F)F)cc(-c3ccccc3)nc12)c1ccccc1 (stereo unspecified)
  fold change: -1.39

## C=CCOc1ccc(-c2nc3s/c(=C\c4ccc(OC(C)=O)c(OC)c4)c(=O)n3n2)cc1
  fold change: 1.33

## Cc1cc(=O)[nH]c(SCC(=O)c2c[nH]c3ccccc23)n1
  outcome: inactive

## CCCCN(CC)S(=O)(=O)c1ccc2c(c1)n(C)c(=O)c(=O)n2C
  fold change: 1.13

## CN(CC(=O)Nc1ccc2c(c1)OCO2)S(=O)(=O)c1ccc2c(c1)c(=O)n(C)c(=O)n2C
  fold change: -1.32

## CCOC(=O)N1CCC(Nc2c(N3CCCCC3C)c(=O)c2=O)CC1 (stereo unspecified)
  fold change: 1.02

## O=C(CSc1nc(-c2cccs2)cc(C(F)(F)F)n1)NCc1cccnc1
  fold change: -2.7 (active)

## COC(=O)CSc1nnc2sc3ccccc3n12
  fold change: -1.32

## O=C(CCCc1nnc2n3nc(-c4ccccc4)nc3c3ccccc3n12)NCC1CCCO1 (stereo unspecified)
  fold change: 1.2

## Cc1ccc2oc(-c3cc(NC(=O)c4ccc5c(c4)OCCO5)ccc3O)nc2c1
  outcome: active

## Cc1nnc2ccc(N3CCC(C(N)=O)(N4CCCCC4)CC3)nn12
  fold change: -1.03

## CCn1c2ccccc2c2nnc(SCC(=O)Nc3nnc(C(C)C)s3)nc21
  fold change: -1.93

## Cc1nc(SCC(=O)N2CCCC2)c2c(=O)n(C)c(=O)n(C)c2n1
  fold change: 1.5

## c1cc2nncn2nc1NCCCN1CCOCC1
  fold change: -1.08

## COCCn1cc(/C=C2/C(=O)Nc3ccccc32)c2ccccc21
  fold change: 1.23

## Cc1cc(NC(=O)c2cc3c(s2)-c2ccccc2S(=O)(=O)C3)no1
  fold change: 1.14

## Cn1c(=O)c(=O)n(C)c2cc(S(=O)(=O)N3CCCC3C(=O)NC3CCCCC3)ccc21 (stereo unspecified)
  fold change: 1.05

## CCOc1ccc(C2CC(=O)Nc3cc4c(cc32)OCO4)cc1Cl (stereo unspecified)
  fold change: -1.12

## Cc1noc(C(=O)Nc2cccc(Cl)c2)c1Cl
  fold change: 1.73

## Cc1ccc2c(c1)c(-c1ccccc1)nc1nncn12
  fold change: 1.67

## CN(CC(=O)Nc1nccs1)S(=O)(=O)c1ccc2c(c1)n(C)c(=O)c(=O)n2C
  fold change: 1.27

## COc1ccc(-c2csc3nc(-c4ccccc4F)oc(=O)c23)cc1OC
  fold change: -1.03

## Cc1nc2cc(-c3ccc(Cl)cc3)nn2c(C)c1CCC(=O)O
  fold change: -16.5 (active)

## Cc1cc(NC(=O)CSc2nnc(Cc3cc(=O)[nH]c(=O)[nH]3)n2-c2ccccc2)no1
  fold change: -1.88

## C=CCn1c(Oc2ccc(C(=O)OC)cc2)nc2c1c(=O)n(C)c(=O)n2C
  fold change: -2.04 (active)

## CN(C)CCNC(=O)C(=O)Nc1ccc2nc3n(c(=O)c2c1)CCCCC3
  fold change: 1.06

## CC(C)C(NS(=O)(=O)c1cccc2nsnc12)C(=O)NC1CCCCC1C (stereo unspecified)
  fold change: -1.42

## COc1cc2[nH]c(C)cc(=O)c2cc1OC
  fold change: 1.12
